In all, about 5,500 compounds went through this assay and about 2,000 (36%) were called active. Inconclusive results (about 18%) are left out. Rule as the data show it: active = normalized growth mostly below about 0.91 (no sharp cut-off); inconclusive = no clear call, values can overlap the other calls; inactive = mostly above about 0.92. The list shows a part of the results.
Assay: chemical genetic growth profiling, strain panel (AID 1159580);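 also: tested at 20 µM; growth read once vehicle control cultures reached saturation at 30 °C; 1 = growth at the plate median or of vehicle wells; lower values mean less growth of the strain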
Details: S. cerevisiae deletion strains, growth OD
[1] = locus YAL021C, strain ccr4, hits give low values
[2] = locus YAL026C, strain drs2, hits give low values
[3] = locus YAL030W, strain snc1, hits give low values
[4] = locus YBL061C, strain skt5, hits give low values
[5] = locus YBR009C, strain hhf1, hits give low values
[6] = locus YBR023C, strain chs3, hits give low values
[7] = locus YBR171W, strain sec66, hits give low values
[8] = locus YBR231C, strain swc5, hits give low values
[9] = locus YBR279W, strain paf1, hits give low values
[10] = locus YCL011C, strain gbp2, hits give low values
[11] = locus YCL016C, strain dcc1, hits give low values
[12] = locus YCL069W, strain vba3, hits give low values
[13] = locus YCR088W, strain abp1, hits give low values
[14] = locus YDL005C, strain med2, hits give low values
[15] = locus YDL040C, strain nat1, hits give low values
[16] = locus YDR001C, strain nth1, hits give low values
[17] = locus YDR069C, strain doa4, hits give low values
[18] = locus YDR137W, strain rgp1, hits give low values
[19] = locus YDR159W, strain sac3, hits give low values
[20] = locus YDR297W, strain sur2, hits give low values
[21] = locus YDR334W, strain swr1, hits give low values
[22] = locus YDR335W, strain msn5, hits give low values
[23] = locus YDR392W, strain spt3, hits give low values
[24] = locus YEL003W, strain gim4, hits give low values
[25] = locus YEL037C, strain rad23, hits give low values
[26] = locus YEL061C, strain CIN8 (second series), hits give low values
[27] = locus YER015W, strain faa2, hits give low values
[28] = locus YER016W, strain bim1, hits give low values
[29] = locus YER111C, strain swi4, hits give low values
[30] = locus YER155C, strain BEM2 (second series), hits give low values
[31] = locus YFR010W, strain ubp6, hits give low values
[32] = locus YGL167C, strain pmr1, hits give low values
[33] = locus YGL173C, strain kem1, hits give low values
[34] = locus YGL227W, strain vid30, hits give low values
[35] = locus YGL240W, strain doc1, hits give low values
[36] = locus YGL253W, strain hxk2, hits give low values
[37] = locus YHR013C, strain ard1, hits give low values
[38] = locus YHR027C, strain rpn1, hits give low values
[39] = locus YHR030C, strain SLT2, hits give low values
[40] = locus YHR079C, strain IRE1, hits give low values
[41] = locus YHR142W, strain chs7, hits give low values
[42] = locus YJL092W, strain hpr5, hits give low values
[43] = locus YJL095W, strain BCK1 (second series), hits give low values
[44] = locus YJL095W, strain BCK1, hits give low values
[45] = locus YJL115W, strain asf1, hits give low values
[46] = locus YJL129C, strain trk1, hits give low values
[47] = locus YJL154C, strain vps35, hits give low values
[48] = locus YJL164C, strain tpk1, hits give low values
[49] = locus YJL166W, strain qcr8, hits give low values
[50] = locus YJL187C, strain SWE1, hits give low values
[51] = locus YJR066W, strain TOR1, hits give low values
[52] = locus YKL160W, strain elf1, hits give low values
[53] = locus YKR026C, strain gcn3, hits give low values
[54] = locus YKR091W, strain srl3, hits give low values
[55] = locus YLL001W, strain dnm1, hits give low values
[56] = locus YLL026W, hits give low values
[57] = locus YLL041C, strain sdh2, hits give low values
[58] = locus YLR027C, strain aat2, hits give low values
[59] = locus YLR221C, strain rsa3, hits give low values
[60] = locus YLR258W, strain gsy2, hits give low values
[61] = locus YLR262C, strain YPT6 (second series), hits give low values
[62] = locus YLR320W, strain mms22, hits give low values
[63] = locus YLR342W, strain FKS1, hits give low values
[64] = locus YLR357W, strain rsc2, hits give low values
[65] = locus YLR370C, strain arc18, hits give low values
[66] = locus YLR384C, strain iki3, hits give low values
[67] = locus YML120C, strain ndi1, hits give low values
[68] = locus YMR058W, strain fet3, hits give low values
[69] = locus YMR125W, strain sto1, hits give low values
[70] = locus YMR129W, hits give low values
[71] = locus YMR205C, strain PFK2, hits give low values
[72] = locus YMR231W, strain pep5, hits give low values
[73] = locus YNL071W, strain lat1, hits give low values
[74] = locus YNL183C, strain NPR1, hits give low values
[75] = locus YNL209W, strain ssb2, hits give low values
[76] = locus YNL248C, strain rpa49, hits give low values
[77] = locus YNL322C, strain KRE1 (second series), hits give low values
[78] = locus YNR049C, strain mso1, hits give low values
[79] = locus YOR001W, strain rrp6, hits give low values
[80] = locus YOR070C, strain gyp1, hits give low values
[81] = locus YOR080W, strain dia2, hits give low values
[82] = locus YOR083W, strain WHI5, hits give low values
[83] = locus YOR106W, strain vam3, hits give low values
[84] = locus YOR231W, strain MKK1, hits give low values
[85] = locus YOR265W, strain rbl2, hits give low values
[86] = locus YOR270C, strain vph1, hits give low values
[87] = locus YOR290C, strain snf2, hits give low values
[88] = locus YPL051W, strain arl3, hits give low values
[89] = locus YPL078C, strain atp4, hits give low values
[90] = locus YPL106C, strain sse1, hits give low values
[91] = locus YPL240C, strain hsp82, hits give low values
[92] = locus YPL256C, strain CLN2, hits give low values

Measured: normalized growth

NCCC1CCCC(CCN)N1 (stereo not drawn)
inactive: locus YAL013W, strain DEP1, hits give low values 1.01 | locus YAL040C, strain CLN3, hits give low values 1.01 | locus YCL061C, strain MRC1 (second series), hits give low values 1.01 | locus YDR363W, strain ESC2, hits give low values 1.01 | locus YER002W, strain NOP16, hits give low values 0.995 | locus YGR078C, strain PAC10, hits give low values 1.02 | locus YGR229C, strain SMI1, hits give low values 1.01 | locus YJR075W, strain HOC1, hits give low values 1.01 | locus YNL153C, strain GIM3, hits give low values 1.01 | locus YNL175C, strain NOP13, hits give low values 1 | locus YNL197C, strain WHI3, hits give low values 1 | locus YNL224C, strain SQS1, hits give low values 1 | locus YOR083W, strain WHI5 (second series), hits give low values 1.01 | locus YPL055C, strain LGE1, hits give low values 1.02 | locus YPL241C, strain CIN2, hits give low values 1.01

COc1ccc2nc(S(=O)Cc3ncc(C)c(OC)c3C)[nH]c2c1 (stereo not drawn)
active: [1] 0.795 | [5] 0.907 | [9] 0.913 | [17] 0.812 | [23] 0.556 | [30] 0.812 | [37] 0.753 | [39] 0.791 | [44] 0.752 | [59] 0.904 | [61] 0.857 | [62] 0.765 | [73] 0.702 | [80] 0.897 | [83] 0.857 | [88] 0.846
inactive: [2] 1 | [3] 1.02 | [4] 1.01 | [6] 0.957 | [7] 1.02 | [8] 0.953 | [10] 1.01 | [11] 0.962 | locus YCL061C, strain MRC1, hits give low values 1.01 | [12] 1.02 | [13] 1.02 | [14] 1.02 | [15] 1.02 | [16] 1.02 | [18] 0.907 | [19] 0.975 | locus YDR195W, strain ref2 1.02 | [20] 1.01 | [21] 1.01 | [22] 1 | [24] 1.01 | [25] 1.02 | [26] 1.02 | [27] 0.987 | [28] 1.02 | [29] 1.02 | [31] 0.999 | [32] 1.02 | [33] 1.01 | [34] 1.02 | [35] 0.934 | [36] 1.01 | [38] 1.01 | [40] 0.885 | [41] 1.01 | [42] 1.02 | [43] 1.02 | [45] 1.02 | [46] 0.994 | [47] 1.02 | [48] 0.942 | [49] 0.911 | [50] 0.998 | [51] 0.879 | [52] 0.941 | [53] 1.01 | [54] 1.02 | [55] 1.01 | [56] 0.983 | [57] 1.02 | [58] 0.948 | [60] 0.989 | [63] 1.01 | [64] 1 | [65] 1.02 | [66] 1.03 | [67] 0.975 | [68] 0.999 | [69] 1.01 | [70] 1.03 | [71] 0.915 | [72] 1.01 | [74] 0.86 | [75] 0.98 | [76] 1.02 | [77] 1.03 | [78] 1.02 | [79] 0.996 | [81] 1.01 | [82] 0.984 | [84] 1.04 | [85] 0.995 | [86] 0.994 | [87] 0.991 | [89] 0.989 | [90] 1 | [91] 1.01 | [92] 0.988

COc1ccnc(CS(=O)c2nc3ccc(OC(F)F)cc3[nH]2)c1OC (stereo not drawn)
inactive: [1] 0.993 | [2] 1.04 | [3] 1.02 | [4] 1.04 | [5] 0.991 | [6] 1.04 | [7] 1.03 | [8] 1.01 | [9] 1.04 | [10] 1.02 | [11] 1.03 | [12] 1.02 | [13] 1.03 | [14] 1.02 | [15] 1.03 | [16] 1.02 | [17] 1.02 | [18] 1.05 | [19] 0.94 | locus YDR195W, strain ref2 1.01 | [20] 1.02 | [21] 1.03 | [22] 1.05 | [23] 0.925 | [24] 1.02 | [25] 1.03 | [26] 1.02 | [27] 1.03 | [28] 1.04 | [29] 1.05 | [30] 0.917 | [31] 1.01 | [32] 1.02 | [33] 0.989 | [34] 1.03 | [35] 0.977 | [36] 1.05 | [37] 1.05 | [38] 0.989 | [39] 0.864 | [40] 0.946 | [41] 1.05 | [42] 1.01 | [43] 1.02 | [44] 0.89 | [45] 1.02 | [46] 1.03 | [47] 1.02 | [48] 1 | [49] 0.989 | [50] 1.01 | [51] 0.922 | [52] 1.03 | [53] 1.04 | [54] 1.03 | [55] 0.98 | [56] 1.02 | [57] 1.01 | [58] 1.01 | locus YLR113W, strain HOG1, hits give low values 0.926 | [59] 0.982 | [60] 1.04 | [61] 1.01 | [62] 0.936 | [63] 1.02 | [64] 1 | [65] 1.03 | [66] 1.01 | [67] 1 | [68] 1.04 | [69] 1.02 | [70] 1.03 | [71] 1.01 | [72] 1.03 | [73] 1.02 | [74] 0.868 | [75] 1.02 | [76] 1.06 | [77] 1.05 | [78] 1.03 | [79] 1 | [80] 1.02 | [81] 1.04 | [82] 0.995 | [83] 1.02 | [84] 0.953 | [85] 1 | [86] 1.2 | [87] 1.06 | [88] 1 | [89] 1.04 | [90] 1.03 | [91] 1.03 | [92] 0.969

Reference: PubChem BioAssay AID1159580 (chemical genetic matrix, 2015)
